Sampled rows, rich in hits. Any-hit rate of the full collection: about 3.9%.
SUMO Mot1 rescue – SUMOylation pathway inhibition by Mot1-301 growth rescue. S. cerevisiae Mot1-301 growth rescue, ATP luminescence, 38.5C; percent above DMSO median, 100 means doubled. growth rescue, % at 18.8 µM. hit rate 1% among 320,000;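 active means every valid replicate shows activation above 250% relative to neutral control wells; inactive means the rest, any valid replicate at or below 250%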;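 further: OY570 slx delta 5 strain wells were the positive control but not used for scaling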
ALR inh – inhibitors of human sulfhydryl oxidase ALR | AID 485317 | hit rate 3.8% among 290,000 | inhibition, % (no concentration beside the values) | purified ALR, DTT oxidation, H2O2 HRP-luminol luminescence;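 active means mean replicate inhibition above about 79%, with every replicate also reaching it, limit read from the data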
Glyco luc inh – N-linked glycosylation inhibition | D54 ERlucT glycosylation luciferase reporter, 24 h; percent of 100 nM tunicamycin response | reporter increase, % at 12.5 µM | hit rate 0.23% among 360,000 | AID 588692;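 active means mean luciferase reporter signal, scaled so untreated is 0 and the glycosylation-blocking control 100, at or above a set limit in every replicate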;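 further: luciferase carries N-glycosylation sites so blocking glycosylation raises the light; 0% = median of neutral control wells and 100% = median of 100 nM tunicamycin wells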
NSD2 inh – blocks human histone methyltransferase NSD2 | NSD2 peptide methylation, AlphaScreen, 120 min | inhibition, % at 12.5 µM | hit rate 0.54% among 310,000 | AID 743445; in the data active means inhibition above about 50%
CDK5 inh – CDK5/p35 (human) kinase inhibition. Q00535+Q15078. Recombinant CDK5/p35, ADP-Glo luminescence, 60 min. inhibition, % at 10 µM. hit rate 0.01% among 330,000. AID 488839;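 active means highest replicate inhibition of at least 50% and at least 75% of replicates reaching 50%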;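 further: plate controls were DMSO neutral control for no effect and GW8510 at 10 µM for full effect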
Casp6 inh – caspase-6 (human) enzyme inhibition. purified caspase-6, Z-VEID-R110 cleavage fluorescence. hit rate 0.53% among 350,000. inhibition, % at 12.5 µM. P55212;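 active means mean inhibition across replicates at least about 35%, with every replicate also reaching that limit, limit read from the data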;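 further: 0% = median of neutral control wells and 100% = no fluorescence left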
Mot1 SUMO dose – inhibits SUMO pathway, affecting Mot1-301 yeast growth; shares compounds with SUMO Mot1 rescue; S. cerevisiae Mot1-301 galactose growth, ATP luminescence, 24 h; -100 = growth of slx-deleted rescue strain; growth activity, percent, % at 42 µM; 2,300 tested, under 10 active;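 active means Signal drops as the depositor expects, and the fitted half-maximal dose is no more than ten times the top valid tested dose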;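 further: more negative values mean stronger growth rescue toward the control strain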
* hit, by the source's call; . = no result shown; + = active, no number.

SMILES	SUMO Mot1 rescue	ALR inh	Glyco luc inh	NSD2 inh	CDK5 inh	Casp6 inh	Mot1 SUMO dose
COc1ccc(CN(C)C[C@@H]2Oc3c(NS(=O)(=O)c4ccc(F)cc4)cccc3C(=O)N([C@@H](C)CO)C[C@@H]2C)cc1	.	.	.	.	.	1	.
O=C(O)CCC(=O)Nc1cccc(C(=O)Nc2ccc(Br)cc2)c1	796*	0	2	-3	1	-2	0
CC(C)N(C(=S)Nc1cccc(S(=O)(=O)N(C)C)c1)c1ccccc1	454*	14	0	-2	1	1	1
Cc1ccc2[nH]c3c(c2c1)CCC3=O	5	-5	2	2	0	.	.
CC(C)(C)NC(=O)NC(=O)CN1CCN(c2ccccc2)CC1	4	35	-1	26	-1	-1	.
C[C@@H]1CCCCO[C@H](CN(C)Cc2ccc(C(=O)O)cc2)[C@@H](C)CN([C@@H](C)CO)C(=O)c2cc(NC(=O)NC3CCCCC3)ccc2O1	.	.	.	.	.	0	.
O=C1NC(c2ccccc2)C(C(=O)c2cccs2)C(O)(C(F)(F)F)N1 (configuration not stated)	374*	-7	2	1	-2	.	0
N#Cc1cccc(NC(=O)CSc2n[nH]c(=O)[nH]c2=O)c1	652*	-3	1	-13	2	-1	1
C[C@H](CO)N1C[C@H](C)[C@H](CN(C)Cc2ccc(C(=O)O)cc2)OCCCC[C@H](C)Oc2ccc(NS(=O)(=O)c3ccc(F)cc3)cc2C1=O	.	.	.	.	.	-1	.
O=C(N[C@H]1CC[C@H](CCn2cc(C3(O)CCCC3)nn2)O[C@@H]1CO)C1CCCCC1	.	.	.	.	.	0	.
CCCNC(=O)CN(c1ccc(F)cc1)S(=O)(=O)c1ccc2c(c1)OCCO2	847*	-9	3	0	-2	1	0
N#CC1=C(N)Oc2cc(O)ccc2C1c1cccs1 (configuration not stated)	84	31	0	0	0	.	.
O=C1CSC(c2ccc3c(c2)OCO3)N1c1ccc(Oc2ccccc2)cc1 (configuration not stated)	-10	.	-6	1	0	.	.
O=C(COC(=O)c1ccc(Br)o1)NCc1ccc(F)cc1	190	-3	-1	.	-1	-1	.
C=CCNC(=S)Nc1ccc(C(N)=O)cc1	-12	-10	-2	-1	-2	-6	.
O=C(Nc1ccccc1F)N[C@H]1CC[C@H](CCNC(=O)C2CCCC2)O[C@@H]1CO	.	.	.	.	.	2	.
O=C(C[C@@H]1C=C[C@@H](NC(=O)c2cccc(F)c2)[C@H](CO)O1)Nc1nccs1	.	.	.	.	.	1	.
O=C(O)C[C@@H]1C=C[C@@H](NC(=O)Nc2ccccc2)[C@H](CO)O1	.	.	.	.	.	0	.
Cn1nc(C(=O)NCCc2ccc(Cl)cc2)c2c1-c1ccccc1S(=O)(=O)C2	440*	0	-5	-1	-1	4	1
COCCn1c(=NC(=O)c2ccc(S(=O)(=O)N3CCOCC3)cc2)sc2cc(S(N)(=O)=O)ccc21	552*	3	-4	0	0	-2	-1
CCNC(=O)NC(C(=O)OC)C12CC3CC(CC(C3)C1)C2 (configuration not stated)	562*	13	0	-4	-2	-4	1
Nc1nnc(CC(=O)N2CCCCC2)s1	396*	.	2	-2	0	.	0
COC(=O)c1sccc1NC(=S)N1CCCCC1	+	-3	-1	7	1	.	0
Cc1cc(NC(=O)c2ccccc2F)n(C(C)(C)C)n1	+	-15	2	-1	0	-2	0
O=C(NNC(=O)c1cccc([N+](=O)[O-])c1)c1ccncc1	-9	3	0	-1	-4	-1	.
COC(=O)c1[nH]c2ccc(Cl)cc2c1NC(=O)C1CC1	11	-9	2	1	1	.	.

Screening data deposited in PubChem by Broad Institute.
